Measurements taken from PubChem BioAssay AID588342 (National Center for Advancing Translational Sciences (NCATS), 2011).
Several values for one entry are separate records, joined by “and”; a condition that tells them apart may be missing. Equal entries are not always repeated. In all, about 360,000 compounds went through this assay and about 25,000 (6.9%) were called active. About 9% were inconclusive and are not listed. Only a selection was taken, and actives are over-represented in it overall. A number with no mark means an inactive call. The call rests on the fitted dose curve; in most records, active means well fitted inhibition curve with a large enough effect; inconclusive means small, poorly fitted or top-dose-only effect; inactive means flat fitted curve, though single readings scatter.

The molecules below were run against Luciferin 4-monooxygenase (Photinus pyralis) (UniProt P08659) (assay: qHTS profiling assay for firefly luciferase inhibitor/activator using purifed enzyme and Km concentrations of substrates (counterscreen for miR-21 project)). Settings: purified FLuc, luminescence inhibition; series mostly up to 57.5 µM; activity change, negative = inhibition: at the top concentration.
Sequence of Luciferin 4-monooxygenase (Photinus pyralis) (P08659 whole entry, looked up): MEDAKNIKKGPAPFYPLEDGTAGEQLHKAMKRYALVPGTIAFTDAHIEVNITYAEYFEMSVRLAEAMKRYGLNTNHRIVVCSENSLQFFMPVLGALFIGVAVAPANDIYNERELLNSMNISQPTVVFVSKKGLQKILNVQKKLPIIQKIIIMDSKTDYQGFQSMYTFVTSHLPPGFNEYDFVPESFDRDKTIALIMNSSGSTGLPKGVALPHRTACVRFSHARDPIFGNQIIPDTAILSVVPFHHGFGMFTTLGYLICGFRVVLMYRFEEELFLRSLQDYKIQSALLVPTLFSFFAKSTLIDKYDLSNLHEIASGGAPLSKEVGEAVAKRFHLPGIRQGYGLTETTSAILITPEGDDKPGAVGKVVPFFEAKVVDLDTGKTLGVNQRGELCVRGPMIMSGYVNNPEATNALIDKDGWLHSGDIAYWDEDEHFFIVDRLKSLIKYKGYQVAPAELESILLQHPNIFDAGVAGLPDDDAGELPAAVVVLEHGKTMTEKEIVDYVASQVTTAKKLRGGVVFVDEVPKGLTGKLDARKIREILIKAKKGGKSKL
How it was run: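 Purified P. pyralis luciferase, 10 nM final, with Km-level 10 uM D-luciferin and 10 uM ATP in 50 mM Tris acetate pH 7.5, 10 mM Mg acetate, 0.01% Tween-20, 0.05% BSA; 6-point qHTS titration about 60 µM downward; luminescence read.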
Further: nearly all actives have a fitted effect of over 55% in size.
Potency means the concentration at half of the fitted maximal effect.
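Wherever activity change, negative = inhibition is given: plate controls were vehicle for no effect and reference inhibitor for full effect.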

SMILES	activity change, negative = inhibition	Potency
Cc1cc(/C=C2/NC(=O)NC2=O)c(C)n1-c1cccnc1		15.1 µM (active)
Cc1cc(C)c(NC(=O)CS(=O)CC(=O)Nc2cccnc2)c(C)c1 (centres undefined)	0.546%	
Cn1c(=O)c2c(SCC(=O)NCC3CCCO3)nc(-c3ccccc3F)nc2n(C)c1=O (centres undefined)	4.37%	
NC(=O)Cn1cc(/C=N\NS(=O)(=O)c2ccccc2)c2ccccc21	-3.8%	
c1ccc2c(c1)OCCOCCOCCO2	0.575%	
CCCS(=O)(=O)N1CCC(n2c(C(F)(F)F)nc3cccnc32)CC1	-6.09%	
COc1cccc(CNC(=O)c2ccc3c(c2)N(Cc2ccc(C(F)(F)F)cc2)C(=O)c2ccccc2S3)c1OC	-4.21%	
COc1ccc(NC(=O)C2COc3ccccc3O2)cc1 (centres undefined)		16.9 µM (active)
COc1ccc(NC(=O)c2sccc2SCC#N)cc1		13.5 µM (active)
O=C(OCC(O)C(O)COC(=O)c1ccccc1)c1ccccc1 (centres undefined)	1.74%	
Cc1ccc(C2c3[nH]c4ccccc4c3CCN2C(=O)c2cccc(C)c2)cc1 (centres undefined)	-0.203%	
O=C1Nc2cc(C(=O)N3CCC(N4CCCCC4)CC3)ccc2S/C1=C\c1ccccc1	-1.4%	
Cc1cccc(NC(=O)c2sc3nc(N4CCOCC4)c4c(c3c2N)CCCC4)c1	-18%	
COc1ccc2[nH]cc(/C=C(/C#N)S(=O)(=O)c3ccccc3)c2c1	-2.16%	
Cc1ccc(NC(=O)C(Cc2ccccc2)NS(=O)(=O)c2ccc3c(c2)oc(=O)n3C)cc1C (centres undefined)	0.393%	
O=C(Nc1cccc2cccnc12)c1cccc2c(Br)cccc12	-2.63%	
COc1ccc(CCNc2nc3c(-c4cccc(F)c4)nnn3c3ccccc23)cc1OC	-2.73%	
Cc1ccc(S(=O)(=O)NCCC(=O)NCc2ccc(Cl)cc2)cc1C	1.46%	
O=C(NCc1ccccc1Cl)C1=Cc2cc(Br)ccc2OC1	2.86%	
Cc1cc(C)cc(NC(c2nnc(-c3cccc(F)c3)o2)c2ccc(F)cc2Cl)c1 (centres undefined)	0.751%	
S=C(c1ccccc1)N1CCCC1	-0.387%	
CC(=O)Nc1cccc(-c2nc3ccccc3s2)c1C		6.01 µM (active)
Cc1ccc(C(=O)NNc2ncnc3ccccc23)cc1		8.49 µM (active)
Cc1ccc(NC(=O)CN(C)C(=O)Cn2nnc(-c3ccccc3)n2)cc1	1.45%	
CCOC(=O)c1ccc(NC(=S)N2CCCC2)cc1	-8.94%	

SMILES	activity change, negative = inhibition	Potency
COc1ccc(-c2nn(-c3ccccc3)cc2/C=C\C(=O)Nc2ccc(C(=O)O)cc2)cc1		15.1 µM (active)
COc1ccc(C2CC(c3cccs3)=NN2c2ccccc2)cc1 (centres undefined)		21.3 µM (active)
CCOc1ccccc1NC(=O)Cn1nnc(C(=O)Nc2ccc(C)c(C)c2)c1N	-8.7%	
O=C(NCCCN1CCOCC1)c1cc(-c2cccc(O)c2)on1		inactive
CCOc1cccc(NC(=O)c2ccc(F)c(S(=O)(=O)N(CC)c3cccc(C)c3)c2)c1	-8.56%	
CCCCCOC(=O)c1ccc(N2C(=O)C3C4C=CC(C4)C3C2=O)cc1 (centres undefined)	-15.4%	
Cc1ccc(S(=O)(=O)NCCC(=O)NNC(=O)C2COc3ccccc3O2)cc1 (centres undefined)	0.339%	
CN1C(=O)c2ccccc2Sc2ccc(NC(=O)Cc3ccc(Cl)cc3)cc21	-4.82%	
CCc1cccc(C)c1NS(=O)(=O)c1ccc(-c2cc(C)no2)s1	-0.558%	
O=C(OCc1nnc(-c2ccccc2)o1)c1cc(=O)[nH]c2ccccc12	4.33%	
Brc1ccc(-c2noc(-c3ccccc3)n2)o1		2.13 µM (active) and 1.35 µM (active)
CC(C)=C(NC(=O)c1ccccc1)C(=O)N/N=C(\C)c1ccccc1O	4.12%	
COc1cc(OC)cc(C(=O)Nc2ccc(S(=O)(=O)Nc3cc(C)on3)cc2)c1	-2.42%	
Cc1cn(C)c(CC(=O)NCc2ccccc2)c1C(=O)O	-0.767%	
COc1cc(C(=O)Nc2ccc(OCc3cc(=O)n4cc(C)sc4n3)cc2)cc(OC)c1OC	-2.09%	
COc1ccc(C(=O)NC(=S)NC2CCCCC2)cc1		15.1 µM (active)
Cc1nn(CC(=O)N2CCN(c3cccc(C(F)(F)F)c3)CC2)c(=O)c2cc3sccc3n12	-8.4%	
N=c1oc2ccccc2cc1C(=O)NCc1ccccc1		9.53 µM (active)
NC(=O)C1CCN(C(=O)c2cn(-c3ccccc3)nc2-c2cccnc2)CC1	-10.3%	
CCCCN(CC)CCNC(=O)CCNC(=O)Cn1ccc2ccccc2c1=O	-0.654%	
Cc1ccccc1NC(=O)Cn1c(=O)n(CCCCC(=O)NCc2ccccc2Cl)c(=O)c2ccccc21	-4.82%	
Cc1ccccc1OC/C(O)=C(\C#N)c1nc2ccccc2[nH]1	0.866%	
Cc1ccc(NC(=O)COC(=O)CN2CCCCCC2=O)c(C)c1	2.69%	
Cn1c(=O)c2c(n(Cc3ccccc3)c1=O)NC(=O)C2CC(=O)N1CCc2ccccc2C1 (centres undefined)	0.136%	
CC1C/C(=N/NC(=O)c2cccs2)CC(C)(C)C1 (centres undefined)	-1.71%	

SMILES	activity change, negative = inhibition	Potency
CC(=O)N1CCCc2cc(S(=O)(=O)Nc3ccc(Cl)cc3F)ccc21	-13.7%	
O=C(Cn1c(COc2ccccc2)nc2ccccc21)Nc1cc(Cl)c(Cl)cc1Cl	0.398%	
Brc1ccc(C2CC(c3ccccc3)=Nc3ccccc3N2)cc1 (centres undefined)		26.9 µM (active)
O=C(CN1CCOCC1)Nc1c(Cl)cc(Cl)cc1Cl	-0.972%	
CCOc1ccc(NC(=O)N(CCC(C)C)C(C)c2ccco2)cc1 (centres undefined)	-12.2%	
COc1ccccc1C(=O)NCCC(=O)NC1=NCCS1	0.0399%	
c1csc(-c2nc(-c3ccncc3)no2)c1		13.5 µM (active)
COc1cc(/C=N/NC(=O)c2ccoc2C)ccc1OCCN1CCCCC1	-1.73%	
O=S(=O)(c1ccc(Cl)cc1)c1nnn2c1nc(NC1CCCC1)c1sccc12	-14.4%	
Cc1ccc(-c2nc(CS(=O)(=O)CC(=O)NCc3ccccc3Cl)c(C)o2)cc1	2.41%	
COc1ccccc1N=C(C)C1=C(O)COC1=O	2.19%	
O=[N+]([O-])c1ccc2c(c1)C(N1CCOCC1)/C(=C/C1(O)CCCCC1)O2 (centres undefined)	-4.29%	
Cc1cc(C)c(SCCc2ccncc2)c(C)c1	4.66%	
Cc1ccc(S(=O)(=O)Oc2ccc(/C=N/NC(=O)c3ccncc3)cc2)cc1	-2.83%	
Cc1ccc(CSc2nc3cccnc3n2Cc2ccc(C(=O)NC3CC3)cc2)cc1		0.379 µM (active)
O=C1c2cccc3c([N+](=O)[O-])ccc(c23)C(=O)N1CC1CCCO1 (centres undefined)	3.12%	
CNS(=O)(=O)c1cccc(C(=O)OCCCC(=O)c2ccccc2)c1	-3.76%	
CCCN(C(=O)c1nc2nccc(C)n2n1)c1c(N)n(Cc2ccccc2)c(=O)[nH]c1=O	-2.05%	
COCCN(C(=O)CC1CCCCC1)c1c(N)n(CC(C)C)c(=O)[nH]c1=O	0.775%	
Cc1cccc(OCC(=O)Nc2ccc(C(=O)O)cc2NC(=O)COc2cccc(C)c2)c1	0.888%	
COC(=O)C1CCN(C(=O)c2cc(=O)[nH]c3ccccc23)CC1	-3.07%	
O=C(NCCS(=O)(=O)NCc1ccc(F)cc1)c1ccccc1	4.95%	
COc1cccc(CNCCSc2nnnn2C)c1OCc1ccccc1Cl	2.21%	
CN1OC(COC(=O)c2ccc(Cl)cc2)CC1c1ccccc1 (centres undefined)		19 µM (active)
CCOc1[nH]n(-c2ccc(Cl)cc2)c(=O)c1C=Nc1ccc(O)cc1	3.26%	

SMILES	activity change, negative = inhibition	Potency
CN(CC(=O)Nc1ccc(OC(F)(F)F)cc1)C(=O)C1CCC1	-4%	
COc1ccccc1C(=O)Nc1ccc(C)c(S(=O)(=O)N2CCCCC2)c1	-15.8%	
Cc1nc(SCC(=O)NC2CCCCC2C)c(C#N)c(C)c1C (centres undefined)	-0.552%	
Oc1ccc(C2Nc3cccc4cccc(c34)N2)cc1		16.9 µM (active)
NS(=O)(=O)c1ccc(-c2ccc(/C=C3\SC(=O)NC3=O)o2)cc1		13.5 µM (active)
CC(=O)Nc1ccc(S(=O)(=O)N(C)CC(=O)NCCC2=CCCCC2)cc1	2.77%	
COc1cccc(-c2nn(-c3ccccc3)cc2/C=C(\C#N)C(=O)NCCCn2ccnc2)c1	-21.4%	
COc1ccc(-c2nc3nc(C)cc(C)n3c2Nc2c(C)cccc2C)cc1	4.68%	
CC1CN(C(=O)N2CCC(C(=O)NCc3cccs3)CC2)c2ccccc2O1 (centres undefined)		1.9 µM (active)
CCOc1ccccc1NC(=O)c1ccc2c(c1)CCN2S(=O)(=O)c1ccc(C)cc1	-0.319%	
COc1ccc(-c2cn3cccnc3n2)cc1		13.5 µM (active)
Cc1ccc2ncc(C(=O)Nc3ccc(OC(F)(F)F)cc3)c(=O)n2c1	-5.88%	
COc1ccc(-c2[nH]nc(-c3ccccc3)c2-c2nc3ccccc3[nH]2)cc1	-0.473%	
O=C1C=C(c2cc(C(F)(F)F)cc(C(F)(F)F)c2)C[C@@H](c2ccc3c(c2)OCO3)C1	2.27%	
Cc1ccc2nc(C)cc(N/N=C/c3ccc(F)cc3)c2c1	-1.41%	
CCCOc1cccc(C(=O)Nc2cccc(NC(=O)c3ccc(C(C)(C)C)cc3)c2)c1		1.69 µM (active)
Cc1ccccc1CNC(=O)C(=O)NCC(c1cccs1)S(=O)(=O)c1cccs1 (centres undefined)	-9.18%	
CC(=O)c1ccc(NC(c2ccc(F)cc2)c2nnc(-c3ccccc3)o2)cc1 (centres undefined)	-2.01%	
Oc1ccccc1-c1cc(-c2ccc(Cl)cc2)n[nH]1		0.953 µM (active)
Cc1ccc(-n2ncc3c(=O)[nH]cnc32)c(C)c1	0.0061%	
COc1ccccc1CNC(=O)COC(=O)CNS(=O)(=O)c1ccc(NC(C)=O)cc1	-0.864%	
COc1cccc(C2=CC(=O)C[C@H](c3ccc(F)cc3)C2)c1OC	-9.98%	
CCOc1ccccc1N(CC)C(=O)Nc1cn(C)c(=O)c2ccccc12	-0.457%	
CC(C)Cn1c(=O)c2ccccc2n2c(-c3cccc(Cl)c3)nnc12	-7.72%	
